# Source: PubChem BioAssay (NCI)
# About 79,000 compounds went through this panel and 15% of them were active in at least one assay; those are over-represented in the sample as a whole. Values without a mark were called inactive. The source made the active and inactive calls. Cut-off read from the data, not from the text of the source: active = growth inhibition above about 70%; inactive = the rest.
# Experiment: NCI Yeast Anticancer Drug Screen. Data for the wt1 strain (AID 149);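 note: 0% = growth of vehicle-treated wt1 cultures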
# Details: S. cerevisiae wt1 strain (SPY 50644) growth inhibition, active compounds read high
# Experimental: Growth inhibition of yeast strains with defined genetic alterations is measured as a screen for potential anti-cancer activity. Selected strains with alterations in DNA damage repair or cell cycle control were exposed to compounds and growth inhibition was measured relative to vehicle treated controls. The strain used in this assay is wt1
SMILES,growth inhibition (at 1.2 µM) [%],growth inhibition (at 3.7 µM) [%],growth inhibition (at 11.0 µM) [%],growth inhibition (at 33.0 µM),growth inhibition (at 100.0 µM)
O=C1Nc2ccc(Br)cc2C1=Nc1cccnc1,-25,-20,-17,-8%,-24%
O=C1SS(=O)c2ccccc21 (stereo not given),-5,-2,12,-5%,67%
O=C1Oc2ccccc2C(=O)/C1=C/N1C(=O)N/C(=C\c2ccccc2Br)C1=O,4,7,8,18%,55%
O=[N+]([O-])c1ccc(S(=O)(=O)Cc2ccccc2)c([N+](=O)[O-])c1,6,9,24,88% (active),99% (active)
CC1(c2ccccc2)O[C@@H]2C[C@H]3[C@@H]4CCC5=CC(=O)C=C[C@]5(C)[C@@]4(F)[C@@H](O)C[C@]3(C)[C@]2(C(=O)CO)O1 (stereo not given in full),0,6,3,24%,94% (active)
COc1cc(C(=O)C=O)cc(OC)c1OC,-3,-4,-7,-5%,61%
CC(C)(N=Nc1ccc(Cl)cc1)[N+](=O)[O-],10,12,68,98% (active),98% (active)
Cc1cccc2c(NCCCN(C)C)c3c([N+](=O)[O-])ccc(C)c3nc12,5,13,39,95% (active),97% (active)
